One assay concerns RARg homodimer (NR concentration 270 nM). The experiment in a line: PBM binding z-score (relative to random genomic background probes); higher = stronger binding; sequences stand for … in GC…GCGATTGACAGCGTAGAATGAAGG
In a few lines: (§1)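 Binding z-scores take random background probes as their reference. They come from custom Agilent 4×180K protein-binding microarrays incubated 1 h with ligand-free nuclear receptor dimers, with antibodies against each partner (one per run) detecting binding. Scanned fluorescence was regression-normalized.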
For the sequence CAAACTAGGTCAAGAGGTCAACGTCCGCTTCCCG, the PBM binding z-score is 7.74.

On to CCTCACGGGTCACTCCAGGTTATAGCATCGGAGT, for which the PBM binding z-score amounted to 4.2.

In the case of CGTCAAAGTTCAAGGTAACCTAACAGAAAGCAGC, the PBM binding z-score turned out to be 6.2.

The sequence TCTATTGGTTGAAGGGCAACCGACGAGTCCGTTT came in with a PBM binding z-score of 0.586.

As for TCGATTAGGTTAGTCGGGGCATTCAGCCAACATA, the PBM binding z-score came to 0.141.

For the sequence AGAATGAGGTTATTAAGGTCAGGGAATTGCGGTC, the PBM binding z-score stood at 3.63.

In turn, CAAACTAGGTCACCGGAAGGTCCAAGTCCGCATG returned a PBM binding z-score of 5.86.

TCTACTAGGTCAGTTGGTCAGCTAACGAGCTGCC gave a PBM binding z-score of 3.58.

CTACCAAGGTTAACAAGGTCGTTGATTACTATTC came in with a PBM binding z-score of 2.39.

CCTACTGGGCCATTCAGAGGTCATTGGTCATATG returned a PBM binding z-score of 2.64.

CGTCCTAGGTCAGCAGGTCAGTGAAAGCGACGTG: the PBM binding z-score is 5.41.

Regarding AGAACGAGGGCACGCGGAGTTGATAGCAGAGTAG, the PBM binding z-score worked out at 2.41.

As for TAGCCTAGGTCATGCGGGCCAGTTTAGTGTCGGC, the PBM binding z-score came to 4.73.

In the case of CGAACGAGGGCATGAGTTGGTAGCAAATGCCGAT, the PBM binding z-score came out at 1.29.

CCTACTGGCCCAAAAAGGTCATTGATGCCGATAA: the PBM binding z-score was determined as 4.12.

ACTAGTTGGTCGGCTGAGGTCACACACAATTCGG came in with a PBM binding z-score of 3.25.

Regarding TCTTGTAGATCAACAGGAGGTTATGAAAGATCGA, the PBM binding z-score worked out at 0.211.

For the sequence TCATATAGGTAATACAAGTGAAAGTCGGCATCTA, the PBM binding z-score is 0.72.

A further assay has as its system RXRa DBDmut IVT, anti-RXR (DBD mutation: RXRa K156A/R161A, NR concentration 90 nM). The description is as above. In a few lines:
as §1
CCTGCTAGGTCATGGGCAGCTAATCTACAGTATG yielded a PBM binding z-score of 1.05.

GCGACTGGGGCATCAGCAGGTTACCAGAACTTAA: the PBM binding z-score is -0.241.

With TTACCAAGGTGAGGGTCGTTGATCCCTCTGTAGA, the PBM binding z-score was -0.138.

In turn, ATATGTAGGTTATCGGGTCATTGAGTTTGCGCAT had a PBM binding z-score of 1.94.

In the case of ATCTGTAGGTAAAGTTCAGTGAAAGATCGATAGA, the PBM binding z-score turned out to be 1.35.

In turn, TCTCGGAGGACACGAAGGTCACAGCTTTCCAGAG displayed a PBM binding z-score of 1.47.

Consider CCTACTCGGCCAAGGTCATTGATCAGTCAAAGCA, for which the PBM binding z-score turned out to be 2.24.

Turning to CCTACTGGGCCATCAAGTCATTGATATCAACGTT, the PBM binding z-score stood at 0.0115.

ACTAGCAGGCCAATGGTCACTCAAGATTAGTCCG yielded a PBM binding z-score of -0.107.

In the case of AGTCACAGTTCAGGACGAGGTAACGTAAAGCACG, the PBM binding z-score was determined as 1.31.

TCATATAGGTAAATCCTAGGTGAAAGTCCGATCT registered a PBM binding z-score of 1.37.

The sequence TCTTGTAGATCCATAGAGGTTAAGAAAGTGCGCT displayed a PBM binding z-score of 0.691.

The sequence CGTTCAAGGTCAGAGAGGTCAGTGAATGCCGAGT had a PBM binding z-score of 3.83.

Turning to TGACCAAGGTGAAAGGTCGTTGATGCACGCCTTG, the PBM binding z-score turned out to be 0.0698.

Regarding CGTCCAAGGTTAGAGAGGTCAGTGAATGCCGAGT, the PBM binding z-score turned out to be 1.67.

ACTAGTTGGTCAGCTGACGTCACACACAATTCGG returned a PBM binding z-score of 0.433.

For the sequence GCTGCTAGGTCAACTGTTGGTCAGCTAAAGCTCG, the PBM binding z-score worked out at 1.66.

TCTAGTTGGTCCCGGAGGTCACACACGACGGGTA: the PBM binding z-score turned out to be 0.937.

Take ACGAGCAGGCCAAGGGTCACTCAAGATTAGTCCG: the PBM binding z-score turned out to be 0.0917.

Turning to GCTGCTAGGTCACCTGATGGTCAGCTAAAGCTCG, the PBM binding z-score came to 1.18.

Regarding GATACAGGGTAAAGGCCAGAGTACGCGTATTGAT, the PBM binding z-score was -0.389.

For ATATGTAGGTTAAGGGTCATTTAGGTTGGTTCGC, the PBM binding z-score amounted to 2.35.

As for CAAACTAGGTCAAGAGGTCAACGTCCGCTTCCCG, the PBM binding z-score amounted to 2.76.

As for CCTCACGGGTCACTCCAGGTTATAGCATCGGAGT, the PBM binding z-score was 1.49.

As for CGTCAAAGTTCAAGGTAACCTAACAGAAAGCAGC, the PBM binding z-score is 4.3.

TCTATTGGTTGAAGGGCAACCGACGAGTCCGTTT gave a PBM binding z-score of 1.37.

On to TCGATTAGGTTAGTCGGGGCATTCAGCCAACATA, for which the PBM binding z-score was 1.32.

For the sequence AGAATGAGGTTATTAAGGTCAGGGAATTGCGGTC, the PBM binding z-score amounted to 2.88.

In the case of CAAACTAGGTCACCGGAAGGTCCAAGTCCGCATG, the PBM binding z-score was 1.82.

For the sequence TCTACTAGGTCAGTTGGTCAGCTAACGAGCTGCC, the PBM binding z-score was 1.19.

CTACCAAGGTTAACAAGGTCGTTGATTACTATTC registered a PBM binding z-score of 2.35.

CCTACTGGGCCATTCAGAGGTCATTGGTCATATG had a PBM binding z-score of 0.884.

CGTCCTAGGTCAGCAGGTCAGTGAAAGCGACGTG returned a PBM binding z-score of 0.595.

As for AGAACGAGGGCACGCGGAGTTGATAGCAGAGTAG, the PBM binding z-score came to 1.91.

In turn, TAGCCTAGGTCATGCGGGCCAGTTTAGTGTCGGC gave a PBM binding z-score of 0.93.

In the case of CGAACGAGGGCATGAGTTGGTAGCAAATGCCGAT, the PBM binding z-score was 1.87.

CCTACTGGCCCAAAAAGGTCATTGATGCCGATAA displayed a PBM binding z-score of 0.618.

For the sequence ACTAGTTGGTCGGCTGAGGTCACACACAATTCGG, the PBM binding z-score was 1.12.

TCTTGTAGATCAACAGGAGGTTATGAAAGATCGA displayed a PBM binding z-score of 0.368.

As to TCATATAGGTAATACAAGTGAAAGTCGGCATCTA, the PBM binding z-score is 2.07.

The subject of another assay is RXRa homodimer (NR concentration 180 nM). The assay is described as above. The essentials: as §1
In the case of CCTGCTAGGTCATGGGCAGCTAATCTACAGTATG, the PBM binding z-score came to 2.83.

Sequence GCGACTGGGGCATCAGCAGGTTACCAGAACTTAA had a PBM binding z-score of 0.262.

TTACCAAGGTGAGGGTCGTTGATCCCTCTGTAGA showed a PBM binding z-score of 1.37.

ATATGTAGGTTATCGGGTCATTGAGTTTGCGCAT displayed a PBM binding z-score of 3.51.

Turning to ATCTGTAGGTAAAGTTCAGTGAAAGATCGATAGA, the PBM binding z-score was determined as 1.16.

TCTCGGAGGACACGAAGGTCACAGCTTTCCAGAG showed a PBM binding z-score of 3.74.

As for CCTACTCGGCCAAGGTCATTGATCAGTCAAAGCA, the PBM binding z-score was determined as 3.6.

Sequence CCTACTGGGCCATCAAGTCATTGATATCAACGTT returned a PBM binding z-score of -0.103.

In turn, ACTAGCAGGCCAATGGTCACTCAAGATTAGTCCG returned a PBM binding z-score of 0.0416.

Turning to AGTCACAGTTCAGGACGAGGTAACGTAAAGCACG, the PBM binding z-score is 1.28.

On to TCATATAGGTAAATCCTAGGTGAAAGTCCGATCT, for which the PBM binding z-score is 0.983.

TCTTGTAGATCCATAGAGGTTAAGAAAGTGCGCT displayed a PBM binding z-score of 1.1.

In the case of CGTTCAAGGTCAGAGAGGTCAGTGAATGCCGAGT, the PBM binding z-score was 5.61.

TGACCAAGGTGAAAGGTCGTTGATGCACGCCTTG showed a PBM binding z-score of 5.72.

Take CGTCCAAGGTTAGAGAGGTCAGTGAATGCCGAGT: the PBM binding z-score is 3.43.

As for ACTAGTTGGTCAGCTGACGTCACACACAATTCGG, the PBM binding z-score was 0.459.

Consider GCTGCTAGGTCAACTGTTGGTCAGCTAAAGCTCG, for which the PBM binding z-score worked out at 3.12.

On to TCTAGTTGGTCCCGGAGGTCACACACGACGGGTA, for which the PBM binding z-score worked out at 4.39.

ACGAGCAGGCCAAGGGTCACTCAAGATTAGTCCG came in with a PBM binding z-score of 4.07.

For GCTGCTAGGTCACCTGATGGTCAGCTAAAGCTCG, the PBM binding z-score amounted to 2.64.

Regarding GATACAGGGTAAAGGCCAGAGTACGCGTATTGAT, the PBM binding z-score was found to be 0.877.

Regarding ATATGTAGGTTAAGGGTCATTTAGGTTGGTTCGC, the PBM binding z-score worked out at 6.16.

For CAAACTAGGTCAAGAGGTCAACGTCCGCTTCCCG, the PBM binding z-score was 7.68.

CCTCACGGGTCACTCCAGGTTATAGCATCGGAGT registered a PBM binding z-score of 4.07.

For CGTCAAAGTTCAAGGTAACCTAACAGAAAGCAGC, the PBM binding z-score stood at 4.71.

TCTATTGGTTGAAGGGCAACCGACGAGTCCGTTT registered a PBM binding z-score of 0.744.

Take TCGATTAGGTTAGTCGGGGCATTCAGCCAACATA: the PBM binding z-score turned out to be 0.147.

With AGAATGAGGTTATTAAGGTCAGGGAATTGCGGTC, the PBM binding z-score turned out to be 4.62.

CAAACTAGGTCACCGGAAGGTCCAAGTCCGCATG gave a PBM binding z-score of 3.81.

In turn, TCTACTAGGTCAGTTGGTCAGCTAACGAGCTGCC displayed a PBM binding z-score of 1.24.

As for CTACCAAGGTTAACAAGGTCGTTGATTACTATTC, the PBM binding z-score worked out at 2.98.

For the sequence CCTACTGGGCCATTCAGAGGTCATTGGTCATATG, the PBM binding z-score is 3.6.

Sequence CGTCCTAGGTCAGCAGGTCAGTGAAAGCGACGTG returned a PBM binding z-score of 3.21.

As for AGAACGAGGGCACGCGGAGTTGATAGCAGAGTAG, the PBM binding z-score is 1.66.

TAGCCTAGGTCATGCGGGCCAGTTTAGTGTCGGC gave a PBM binding z-score of 3.2.

For CGAACGAGGGCATGAGTTGGTAGCAAATGCCGAT, the PBM binding z-score was 0.675.

CCTACTGGCCCAAAAAGGTCATTGATGCCGATAA: the PBM binding z-score came out at 5.25.

ACTAGTTGGTCGGCTGAGGTCACACACAATTCGG came in with a PBM binding z-score of 4.19.

The sequence TCTTGTAGATCAACAGGAGGTTATGAAAGATCGA showed a PBM binding z-score of 0.889.

TCATATAGGTAATACAAGTGAAAGTCGGCATCTA returned a PBM binding z-score of 1.23.

The values above are taken from the supplement of paper PMC6555819.
